Experimental data: PubChem BioAssay (Tox21)
Unmarked numbers belong to inactive results. Records with an inconclusive call do not appear. A call without a number means that no potency is given here. Active and inactive are the calls of the source. Calls come from the whole dose curve.

Tests used:
[1] = target: Acetylcholinesterase (Homo sapiens) (UniProt P22303); assay: Acetylcholinesterase (AChE) small molecule antagonists: colormetric cell-based qHTS assay (AID 1347395); note: nearly all actives have a fitted effect of over 30% in size; note: potency is the fitted concentration of half-maximal effect
Sequence of Acetylcholinesterase (Homo sapiens) (P22303 whole entry, looked up): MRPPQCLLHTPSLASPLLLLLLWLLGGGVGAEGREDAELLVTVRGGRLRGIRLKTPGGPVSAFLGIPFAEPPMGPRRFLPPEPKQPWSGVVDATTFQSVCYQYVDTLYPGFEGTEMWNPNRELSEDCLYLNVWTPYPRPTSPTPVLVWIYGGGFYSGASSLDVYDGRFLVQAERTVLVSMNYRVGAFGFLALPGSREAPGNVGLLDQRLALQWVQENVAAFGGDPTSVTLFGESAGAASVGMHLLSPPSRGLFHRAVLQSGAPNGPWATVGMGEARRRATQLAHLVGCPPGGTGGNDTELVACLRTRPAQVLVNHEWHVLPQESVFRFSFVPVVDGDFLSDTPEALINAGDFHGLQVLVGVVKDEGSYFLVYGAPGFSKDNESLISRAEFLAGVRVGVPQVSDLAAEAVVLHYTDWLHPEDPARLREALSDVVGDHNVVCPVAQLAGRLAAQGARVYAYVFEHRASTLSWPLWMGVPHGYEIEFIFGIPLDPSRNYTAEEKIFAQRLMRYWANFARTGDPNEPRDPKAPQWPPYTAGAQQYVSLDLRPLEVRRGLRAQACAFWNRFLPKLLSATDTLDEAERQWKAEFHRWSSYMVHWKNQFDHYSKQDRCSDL
In short: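 SH-SY5Y cells, plated overnight at 37 C, were exposed to compounds for 30 min at 37 C and 5% CO2. Acetylthiocholine plus DTNB was then added, and thiocholine from endogenous AChE was quantified colorimetrically after 90 min at 37 C.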

[2] = target: Acetylcholinesterase (Homo sapiens) (UniProt P22303); assay: Acetylcholinesterase (AChE) small molecule antagonists: fluorescence cell-based qHTS assay (AID 1347398); details: Potency: AChE activity; outcome: AChE activity; note: nearly all actives have a fitted effect of over 50% in size; note: potency is the fitted concentration of half-maximal effect
In short: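 Homogeneous quantitative HTS format. SH-SY5Y cells seeded at 2,000 per well settle overnight at 37 C. Compound pretreatment runs 30 min (37 C, 5% CO2); substrate/probe mix then reacts 40 min at RT before reading 490/520 nm.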

[3] = target: Acetylcholinesterase (Homo sapiens) (UniProt P22303); assay: Acetylcholinesterase (AChE) small molecule antagonists: enzyme-based qHTS assay with human liver microsomes (AID 1347399); details: Potency: qHTS inhibition; outcome: qHTS inhibition; note: nearly all actives have a fitted effect of over 60% in size
In short: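 Recombinant human AChE (50 mU/mL in the enzyme mix) and human liver microsomes (0.25 mg/mL final) were preincubated with compound and NADPH (0.25 mg/mL final) for 30 min at 37 C. Acetylthiocholine/DTNB was then added; thiocholine was read colorimetrically after 10 min at room temperature.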

With `Cn1c(=O)cc(Oc2ccc(F)cc2F)c2cnc(NCC(C)(C)O)nc21` the Potency [1] was 28.3 µM (active), the Potency [2] was 28.3 µM (active) and the Potency [3] was “inactive”.
`N=C1C=CC(=C(c2ccc(N)cc2)c2ccc(N)cc2)C=C1` was tested, and the Potency [1] was “inactive”, the Potency [2] was 39.9 µM (active) and the Potency [3] was “inactive”.
In the case of `CCCCC1C(=O)N(c2ccccc2)N(c2ccc(O)cc2)C1=O` (configuration not stated), the Potency [1] is reported as “inactive”, the Potency [2] is reported as “inactive” and the Potency [3] is reported as “inactive”.
For `CCN(CC)c1cccc(O)c1`, the Potency [1] was 36.3 µM (active), the Potency [2] was 32.4 µM (active) and the Potency [3] was “inactive”.
`O=c1c2ccccc2nnn1CCl` was tested, and the Potency [1] was “inactive”, the Potency [2] was “inactive” and the Potency [3] was “inactive”.
With `O=C(c1ccccc1)C1CCCCC1` the Potency [1] was “inactive”, the Potency [2] was “inactive” and the Potency [3] was “inactive”.
In the case of `CN(C)CCOc1ccc(/C(=C(/CCCl)c2ccccc2)c2ccccc2)cc1`, the Potency [1] is reported as “inactive”, the Potency [2] is reported as “inactive” and the Potency [3] is reported as “inactive”.
With `COc1cc(C(C)C)c2c(c1)S(=O)(=O)N(COc1cc(=O)n3cccc(OCCN4CCCCC4)c3n1)C2=O` the Potency [1] was 19 µM (active), the Potency [2] was 6.74 µM (active) and the activity change, negative = inhibition [3] was -1.08% [at 23.6 µM].
`Cc1cccc(C)c1NC(=O)c1ccccc1C(=O)O` was tested, and the Potency [1] was “inactive”, the Potency [2] was “inactive” and the Potency [3] was “inactive”.
For `CC(C)(C)c1ccc(OC(=O)c2ccccc2O)cc1`, the Potency [1] was “inactive”, the Potency [2] was “inactive” and the Potency [3] was “inactive”.
In the case of `CCCCCCCCCCCCCCCCC(C(=O)O)C(O)(CC(=O)O)C(=O)O` (configuration not stated), the Potency [1] is reported as “inactive”, the Potency [2] is reported as “inactive” and the Potency [3] is reported as “inactive”.
In the case of `CCC(C)(C)C(=O)O`, the Potency [1] is reported as “inactive”, the Potency [2] is reported as “inactive” and the Potency [3] is reported as “inactive”.
For `CN(C)CCCNCCCN`, the Potency [1] was 35.4 µM (active), the Potency [2] was 35.4 µM (active) and the Potency [3] was “inactive”.
`c1ccc(-c2ccc(C(c3ccccc3)n3ccnc3)cc2)cc1` (configuration not stated) was tested, and the Potency [1] was “inactive”, the Potency [2] was “inactive” and the Potency [3] was “inactive”.
`CCN(CC)c1ccc2c(-c3ccc(S(=O)(=O)O)cc3S(=O)(=O)[O-])c3ccc(=[N+](CC)CC)cc-3oc2c1` was tested, and the Potency [1] was “inactive”, the Potency [2] was 41.2 µM (active) and the Potency [3] was “inactive”.
With `CC(=O)c1ccc2c(c1)[C@H](NC(=O)c1ccc(F)cc1)[C@@H](O)C(C)(C)O2` the Potency [1] was “inactive”, the Potency [2] was “inactive” and the Potency [3] was “inactive”.
`O=C(O)c1cc(-c2ccc(F)cc2F)ccc1O` was tested, and the Potency [1] was “inactive”, the Potency [2] was “inactive” and the Potency [3] was “inactive”.
With `CCCCCCCCCCCCOCCOS(=O)(=O)O` the Potency [1] was “inactive”, the Potency [2] was “inactive” and the Potency [3] was “inactive”.
`CCOc1nc2cccc(C(=O)OC(C)OC(=O)OC3CCCCC3)c2n1Cc1ccc(-c2ccccc2-c2nn[nH]n2)cc1` (configuration not stated) was tested, and the Potency [1] was “inactive”, the Potency [2] was “inactive” and the Potency [3] was “inactive”.
`CC(O)CN(CCCN(C)C)CCCN(C)C` (configuration not stated) was tested, and the Potency [1] was “inactive”, the Potency [2] was “inactive” and the Potency [3] was “inactive”.
For `CSC(=O)c1cccc2nnsc12`, the Potency [1] was 35.6 µM (active), the Potency [2] was 39.9 µM (active) and the Potency [3] was “inactive”.
For `COc1ccc(N=Nc2cc(C)c(N=Nc3ccc(S(=O)(=O)O)cc3)cc2OC)cc1`, the Potency [1] was “inactive”, the Potency [2] was “inactive” and the Potency [3] was “inactive”.
For `CCCCCCCCCCCCOC(=O)c1ccc(O)cc1`, the Potency [1] was “inactive”, the Potency [2] was “inactive” and the Potency [3] was “inactive”.
With `Cc1nc2n(c(=O)c1CCN1CCC(C(=O)c3ccc(F)cc3)CC1)CCS2` the Potency [1] was 13.8 µM (active), the Potency [2] was 9.77 µM (active) and the Potency [3] was “inactive”.
With `CCN(CC)c1ccc(N)cc1` the Potency [1] was 32.6 µM (active), the Potency [2] was 32.6 µM (active) and the Potency [3] was “inactive”.
For `CC1CCCCN1CCCOC(=O)c1ccc(OC2CCCCC2)cc1` (configuration not stated), the Potency [1] was 17.4 µM (active), the Potency [2] was 12.3 µM (active) and the Potency [3] was “inactive”.
In the case of `COC(OC)(C(=O)c1ccccc1)c1ccccc1`, the Potency [1] is reported as “inactive”, the Potency [2] is reported as “inactive” and the Potency [3] is reported as “inactive”.
`COc1cc(C(=O)NC2CCN(C)CC2)ccc1Nc1ncc2c(n1)N(C1CCCC1)CC(F)(F)C(=O)N2C` was tested, and the Potency [1] was 32.6 µM (active), the Potency [2] was 11.6 µM (active) and the Potency [3] was “inactive”.
With `CCCCCCCCOC(=O)c1cc(O)c(O)c(O)c1` the Potency [1] was “inactive”, the Potency [2] was “inactive” and the Potency [3] was “inactive”.
For `Clc1ccccc1-c1nc(-c2ccncc2)no1`, the Potency [1] was “inactive”, the Potency [2] was “inactive” and the Potency [3] was “inactive”.
With `CC(=O)O[C@H]1C[C@@H]2CC[C@@H]3[C@H](CC[C@@]4(C)[C@H]3C[C@H]([N+]3(C)CCCCC3)[C@@H]4OC(C)=O)[C@@]2(C)C[C@@H]1N1CCCCC1` the Potency [1] was 17.4 µM (active), the Potency [2] was 6.92 µM (active) and the Potency [3] was “inactive”.
With `CCCCC/C=C\C/C=C\CCCCCCCC(=O)NC(C)c1ccccc1` (configuration not stated) the Potency [1] was “inactive” and the Potency [3] was “inactive”.
For `CN(CCOc1ccc(NS(C)(=O)=O)cc1)CCc1ccc(NS(C)(=O)=O)cc1`, the Potency [1] was 17.4 µM (active) and the Potency [3] was “inactive”.
For `CC(=O)/C=C/C=C1/C2CCC(C2)C1(C)C` (configuration not stated), the Potency [1] was 27.5 µM (active) and the Potency [3] was “inactive”.
In the case of `CCN(CC)C(=O)N1CCN(C)CC1`, the Potency [1] is reported as “inactive”, the Potency [2] is reported as “inactive” and the Potency [3] is reported as “inactive”.
`Clc1ccc(C(Cn2ccnc2)OCc2ccsc2Cl)c(Cl)c1` (configuration not stated) was tested, and the Potency [1] was “inactive” and the Potency [3] was “inactive”.
`SCCCCCCCCS` was tested, and the Potency [1] was “inactive”, the Potency [2] was “inactive” and the Potency [3] was “inactive”.
